According to PubChem BioAssay (NCI):
About 83,000 compounds went through this panel and 20% of them were active in at least one assay; those are over-represented in the sample as a whole.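 Method: cells in 96-well plates; compound added at one concentration; 48 h incubation; percent growth measured; values under 10 scored active.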 The source made the active and inactive calls.

How the values were obtained:
Test in all cases: NCI-60 one-dose screen, 48 h (100 = growth as untreated, 0 = no growth, -100 = all killed)
SR leukemia = details: 10 µM unless noted
RPMI-8226 leukemia = details: 10 µM unless noted
OVCAR-8 ovarian = details: 10 µM unless noted
OVCAR-5 ovarian = details: 10 µM unless noted
OVCAR-4 ovarian = details: 10 µM unless noted
SK-OV-3 ovarian = details: 10 µM unless noted
IGROV1 ovarian = details: 10 µM unless noted
OVCAR-3 ovarian = details: 10 µM unless noted
HS 578T breast = details: 10 µM
NCI/ADR-RES ovarian = details: 10 µM unless noted
T-47D breast = details: 10 µM unless noted
BT-549 breast = details: 10 µM unless noted
MDA-MB-435 melanoma = details: 10 µM unless noted
SW-620 colon = details: 10 µM unless noted
MCF7 breast = details: 10 µM unless noted
HCT-116 colon = details: 10 µM unless noted
HCC-2998 colon = details: 10 µM unless noted
KM12 colon = details: 10 µM unless noted

Measured: growth

COc1cc(-c2n/c(=C\c3c(O)[nH]c4cc(Cl)ccc34)cc3c2=Nc2ccccc2-3)cc(OC)c1OC
inactive: SR leukemia 36.8% | RPMI-8226 leukemia 84.6% | OVCAR-8 ovarian 59.3% | OVCAR-5 ovarian 102% | SK-OV-3 ovarian 59.4% | IGROV1 ovarian 25.2% | OVCAR-3 ovarian 58.1% | HS 578T breast 50% | NCI/ADR-RES ovarian 84.1% | T-47D breast 67.2% | BT-549 breast 45.2% | MDA-MB-435 melanoma 66.2% | SW-620 colon 41.5% | MCF7 breast 55.7% | HCT-116 colon 52.9% | HCC-2998 colon 93.1% | KM12 colon 51.8%
active: OVCAR-4 ovarian -1.32%

Cc1ccc(NC(=O)c2[nH]c(SCCN(C)C)nc2-c2ccc(F)cc2)cc1Nc1ccc2ncn(C)c(=O)c2c1
active: SR leukemia -24.9%
inactive: RPMI-8226 leukemia 40.8% | OVCAR-8 ovarian 70% | OVCAR-5 ovarian 42.6% | OVCAR-4 ovarian 70.8% | SK-OV-3 ovarian 88.4% | IGROV1 ovarian 39.8% | OVCAR-3 ovarian 78.9% | HS 578T breast 60.6% | NCI/ADR-RES ovarian 93.2% | T-47D breast 76.8% | BT-549 breast 85.2% | MDA-MB-435 melanoma 44.6% | SW-620 colon 51.8% | MCF7 breast 70% | HCT-116 colon 21% | HCC-2998 colon 49.9% | KM12 colon 49.6%

O=c1cc(N2CCOCC2)oc2c(-c3ccc4c(c3)OCCO4)csc12
inactive: SR leukemia 13.9% | OVCAR-8 ovarian 13.8% | OVCAR-5 ovarian 18.1% | OVCAR-4 ovarian 11.5% | OVCAR-3 ovarian 19.1% | NCI/ADR-RES ovarian 16.5% | MDA-MB-435 melanoma 14.7% | SW-620 colon 37.6% | HCT-116 colon 14.4% | HCC-2998 colon 33.2% | KM12 colon 31.7%
active: RPMI-8226 leukemia -0.399% | SK-OV-3 ovarian -17.3% | IGROV1 ovarian -9.54% | HS 578T breast -7.53% | T-47D breast -15% | BT-549 breast 5.39% | MCF7 breast 7.92%

C=CCn1c(C)nc2cc(Nc3nc(N4CCCC4)nc4nc[nH]c34)ccc21
active: SR leukemia -9.28% | OVCAR-4 ovarian -30.4% | OVCAR-3 ovarian -11.3% | HS 578T breast -0.0485% | BT-549 breast -33.6% | MDA-MB-435 melanoma 9.16% | HCT-116 colon -40.2%
inactive: RPMI-8226 leukemia 29.9% | OVCAR-8 ovarian 74.7% | OVCAR-5 ovarian 30.6% | SK-OV-3 ovarian 59% | IGROV1 ovarian 55.8% | NCI/ADR-RES ovarian 94.7% | T-47D breast 45% | SW-620 colon 40.8% | MCF7 breast 73.5% | HCC-2998 colon 76.4% | KM12 colon 13.1%

COc1cc(/C=C/C(=O)c2c(C)nc3ccccc3c2C)ccc1OCCCOc1cc2c(cc1OC)C(=O)N1CCC[C@H]1C=N2
inactive: OVCAR-8 ovarian 12.3% | NCI/ADR-RES ovarian 13.9%
active: SR leukemia -34.3% | RPMI-8226 leukemia -22.6% | OVCAR-5 ovarian -23.1% | OVCAR-4 ovarian -10.9% | SK-OV-3 ovarian -9.97% | IGROV1 ovarian -61.7% | OVCAR-3 ovarian -86.9% | HS 578T breast -2.33% | T-47D breast -38.8% | BT-549 breast -94.2% | MDA-MB-435 melanoma -60.8% | SW-620 colon -67.6% | MCF7 breast -51.3% | HCT-116 colon -35.8% | HCC-2998 colon -69.3% | KM12 colon -54.2%

CC(C)c1[nH]ncc1-c1nc2ccc3[nH]ncc3c2c2c1CCCC2
active: SR leukemia 6.47% | HS 578T breast -1.07%
inactive: RPMI-8226 leukemia 33.9% | OVCAR-8 ovarian 37.2% | OVCAR-5 ovarian 48.7% | OVCAR-4 ovarian 75.8% | SK-OV-3 ovarian 16.5% | IGROV1 ovarian 21.9% | OVCAR-3 ovarian 46.8% | NCI/ADR-RES ovarian 66.1% | T-47D breast 46.8% | BT-549 breast 27.4% | MDA-MB-435 melanoma 53.8% | SW-620 colon 15.9% | MCF7 breast 20.4% | HCT-116 colon 12.2% | HCC-2998 colon 53.5% | KM12 colon 17.4%

O=C(CCc1nc2sc3c(c2c(=O)[nH]1)CCC3)NCc1cn(-c2ccccc2)nc1-c1ccccc1
inactive: RPMI-8226 leukemia 90% | OVCAR-8 ovarian 44.3% | OVCAR-5 ovarian 86.2% | SK-OV-3 ovarian 68.5% | IGROV1 ovarian 93% | OVCAR-3 ovarian 16.9% | HS 578T breast 48.4% | NCI/ADR-RES ovarian 69.5% | BT-549 breast 95.6% | MDA-MB-435 melanoma 76.1% | SW-620 colon 28.7% | MCF7 breast 34.1% | HCC-2998 colon 87.5% | KM12 colon 85.3%
active: SR leukemia -18% | OVCAR-4 ovarian -48% | T-47D breast -0.261% | HCT-116 colon -27.1%

COc1ccc([C@@H]2[C@@H](Oc3ccccc3)C(=O)N2c2cc(OC)c(OC)c(OC)c2)cc1F
active: SR leukemia 5.09% | RPMI-8226 leukemia 3.15% | OVCAR-8 ovarian 6.55% | OVCAR-3 ovarian 1.08% | BT-549 breast 1.45% | MDA-MB-435 melanoma -27.5% | HCT-116 colon 2.37%
inactive: OVCAR-5 ovarian 19.8% | OVCAR-4 ovarian 39% | SK-OV-3 ovarian 16.6% | IGROV1 ovarian 18.5% | HS 578T breast 26% | NCI/ADR-RES ovarian 12.2% | T-47D breast 87.4% | SW-620 colon 26.2% | MCF7 breast 14.1% | HCC-2998 colon 12.9% | KM12 colon 11.7%

O=C1/C(=C\c2cccn2Cc2ccc(F)cc2)c2ccccc2N1c1c(Cl)cccc1Cl
inactive: SR leukemia 76% | RPMI-8226 leukemia 74.6% | OVCAR-8 ovarian 81.5% | OVCAR-5 ovarian 81.9% | OVCAR-4 ovarian 34.1% | SK-OV-3 ovarian 96.2% | IGROV1 ovarian 55.8% | OVCAR-3 ovarian 80.7% | HS 578T breast 92.9% | NCI/ADR-RES ovarian 76.1% | T-47D breast 19% | BT-549 breast 95.6% | MDA-MB-435 melanoma 107% | SW-620 colon 92% | MCF7 breast 12.6% | HCT-116 colon 70.8% | HCC-2998 colon 81.5% | KM12 colon 54.4%

CCN(CC)CCNc1c(C)cc(CO)c(Cl)c1C
inactive: SR leukemia 104% | RPMI-8226 leukemia 105% | OVCAR-8 ovarian 90.3% | OVCAR-5 ovarian 117% | OVCAR-4 ovarian 103% | SK-OV-3 ovarian 120% | IGROV1 ovarian 64.8% | OVCAR-3 ovarian 117% | HS 578T breast 107% | NCI/ADR-RES ovarian 101% | T-47D breast 112% | BT-549 breast 104% | MDA-MB-435 melanoma 106% | SW-620 colon 105% | MCF7 breast 75% | HCT-116 colon 104% | HCC-2998 colon 107% | KM12 colon 113%

N#Cc1nc(-c2cccc(Br)c2)cc(-c2ccc(Nc3nc(N4CCCCC4)nc(N4CCCCC4)n3)cc2)c1N
active: RPMI-8226 leukemia -0.0335% | OVCAR-5 ovarian 9.23% | OVCAR-4 ovarian -53.8% | IGROV1 ovarian -45.4% | OVCAR-3 ovarian -76.6% | HS 578T breast 6.14% | T-47D breast -52.6% | BT-549 breast -69.5% | MDA-MB-435 melanoma -91.7% | SW-620 colon -42.3% | MCF7 breast 6.98% | HCT-116 colon -60.4% | KM12 colon -1.24%
inactive: SR leukemia 11.9% | OVCAR-8 ovarian 12.2% | SK-OV-3 ovarian 87.4% | NCI/ADR-RES ovarian 24.3% | HCC-2998 colon 18.2%

Cc1ccc(NC(=O)Cn2nncc2CN2C(=O)CSC2=O)cc1C
inactive: SR leukemia 124% | RPMI-8226 leukemia 106% | OVCAR-8 ovarian 102% | OVCAR-5 ovarian 112% | OVCAR-4 ovarian 104% | SK-OV-3 ovarian 89.7% | IGROV1 ovarian 111% | OVCAR-3 ovarian 102% | HS 578T breast 99.2% | NCI/ADR-RES ovarian 96.1% | T-47D breast 98.7% | BT-549 breast 98.8% | MDA-MB-435 melanoma 100% | SW-620 colon 99.3% | MCF7 breast 92% | HCT-116 colon 102% | HCC-2998 colon 92.5% | KM12 colon 105%

Nc1nonc1-c1nc2ccccc2n1Cc1ccc(F)cc1
inactive: SR leukemia 22.3% | RPMI-8226 leukemia 64.4% | OVCAR-8 ovarian 76.7% | OVCAR-5 ovarian 80.4% | OVCAR-4 ovarian 66.9% | SK-OV-3 ovarian 54.4% | IGROV1 ovarian 48.7% | OVCAR-3 ovarian 48.5% | HS 578T breast 53.6% | NCI/ADR-RES ovarian 36.8% | T-47D breast 61.3% | BT-549 breast 58% | SW-620 colon 24.7% | MCF7 breast 28.4% | HCT-116 colon 30.4% | HCC-2998 colon 58.8% | KM12 colon 30.5%
active: MDA-MB-435 melanoma -39.6%

Oc1ccc(Nc2ncnc3c2sc2ncccc23)cc1
active: SR leukemia 7.62% | OVCAR-8 ovarian 7.28%
inactive: RPMI-8226 leukemia 31.9% | OVCAR-5 ovarian 65% | OVCAR-4 ovarian 84.3% | SK-OV-3 ovarian 30.3% | IGROV1 ovarian 52.3% | OVCAR-3 ovarian 55.8% | HS 578T breast 82.7% | NCI/ADR-RES ovarian 15.6% | T-47D breast 51% | BT-549 breast 47.3% | MDA-MB-435 melanoma 36.5% | SW-620 colon 44.1% | MCF7 breast 18.8% | HCT-116 colon 27.5% | HCC-2998 colon 69.4% | KM12 colon 50.6%

COc1ccc(/C=C(/C(=O)N2CCN(c3ccccc3)CC2)c2cc(OC)c(OC)c(OC)c2)cc1O
inactive: RPMI-8226 leukemia 10.9% | OVCAR-8 ovarian 14.1% | OVCAR-5 ovarian 51.2% | OVCAR-4 ovarian 55.7% | SK-OV-3 ovarian 30.4% | IGROV1 ovarian 32.2% | HS 578T breast 39.1% | T-47D breast 68.4% | SW-620 colon 24.1% | MCF7 breast 19% | HCC-2998 colon 28.6%
active: SR leukemia 9.53% | OVCAR-3 ovarian -33.1% | NCI/ADR-RES ovarian 3.09% | BT-549 breast 8.46% | MDA-MB-435 melanoma -52.8% | HCT-116 colon 6.78% | KM12 colon 9.6%

C=CCn1c(C)nc2cc(Nc3nc(Nc4ccc5nc(C)n(CC=C)c5c4)nc4ccccc34)ccc21
inactive: SR leukemia 106% | RPMI-8226 leukemia 98.8% | OVCAR-8 ovarian 98.9% | OVCAR-5 ovarian 107% | OVCAR-4 ovarian 99.5% | SK-OV-3 ovarian 104% | IGROV1 ovarian 102% | OVCAR-3 ovarian 108% | HS 578T breast 100% | NCI/ADR-RES ovarian 101% | T-47D breast 96% | BT-549 breast 106% | MDA-MB-435 melanoma 108% | SW-620 colon 106% | MCF7 breast 92.4% | HCT-116 colon 98.9% | HCC-2998 colon 104% | KM12 colon 109%

COc1cccc(CC(C)=C(c2ccc(OCCCN(C)C)cc2)c2ccc(OCCCN(C)C)cc2)c1
active: SR leukemia -49.1% | RPMI-8226 leukemia -53.9% | OVCAR-8 ovarian -78.7% | OVCAR-5 ovarian -86.5% | OVCAR-4 ovarian -22.2% | SK-OV-3 ovarian -88.6% | IGROV1 ovarian -82.6% | OVCAR-3 ovarian -89.9% | HS 578T breast -41.4% | NCI/ADR-RES ovarian -70% | T-47D breast -68.2% | MDA-MB-435 melanoma -91.7% | SW-620 colon -80.1% | MCF7 breast -73.6% | HCT-116 colon -75.6% | HCC-2998 colon -71% | KM12 colon -83%
inactive: BT-549 breast 55.3%
